Reference: PubChem BioAssay
Several values for one entry are separate records, joined by “and”; a condition that tells them apart may be missing. Identical values can stand only once. Inconclusive results are not listed. Activity calls are given as the source filed them. Unless noted, no cut-off is given here; in the data, nearly all actives have AC50 up to about 26 µM.

How the values were obtained:
[1] = liver-stage malaria parasite growth inhibition, primary screen, cell-based, HepG2, luciferase luminescence, HepG2 viability (AID 624349; in the data active = parasite load remaining mostly below about 12%, no sharp cut-off; inactive = mostly above about 10%;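 note: 100% = mean of DMSO negative control wells on the same plate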); conditions: P. berghei liver stage in HepG2, luciferase luminescence, concentration not given here; parasite load remaining: stronger effect = lower value; viability: measured here: HepG2 viability without parasites
[2] = stimulators of nuclear beta-catenin in C2C12, primary screen, imaging, WNT3A-conditioned medium, mouse C2C12, NPC library (AID 1117326; in the data active = nuclear beta-catenin stimulation mostly above about 4.2%, no sharp cut-off; inactive = mostly below about 10%; note: reference of the scale not given here); conditions: stronger effect = higher value
[3] = stimulators of insulin release from INS-1E, primary screen, cell-based, 5 mM glucose, NPC library (AID 1117329;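 active = compound raises insulin release from rat beta cells at 5 mM glucose, no numeric limit stated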; note: reference of the scale not given here); conditions: rat INS-1E insulin secretion, at 10 µM, stronger effect = higher value
[4] = growth inhibition of GSK3B-pretreated HCT116 cells – cell-based, CellTiter-Glo, 0.2 to 20 µM (AID 1117336;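 active = compounds lowering colon cancer cell viability after pretreatment blocking the GSK3B kinase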); conditions: HCT116 viability after GSK3B inhibitor, at 20 µM, stronger effect = higher value
[5] = inhibition of endothelial tube formation, primary screen, imaging, VEGF stimulated, CD31 staining, tube area, NPC library (AID 1117340;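 active = compound that reduces growth-factor-driven endothelial tube area in a mixed cell culture, no cutoff stated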); conditions: VEGF-stimulated ADSC/ECFC co-culture, at 10 µM, stronger effect = higher value
[6] = glucagon-like peptide 1 release enhancers, primary assay, NCI-H716 cell line, NPC library (AID 1117341;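 active = compound raises GLP1 secretion from the human gut endocrine cells, with no numeric limit stated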; note: reference of the scale not given here); conditions: NCI-H716 cells, at 10 µM, stronger effect = higher value
[7] = HCT116 colon cancer cell growth inhibition, primary screen, CellTiter-Glo luminescence, NPC library (AID 1117342;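 active = compounds that lower survival of HCT116 colon cancer cells in the luminescence readout, no numeric limit stated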); conditions: at 20 µM (top of the series)
[8] = CellTiter-Glo luminescent readout of SW480 viability loss, NPC library primary (AID 1117343;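 active = compounds that lower viability of the colon cancer cells in the luminescence readout, with no numeric limit stated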); conditions: CellTiter-Glo luminescence; at 20 µM (top of the series) unless noted
[9] = decreased DLD-1 cellular survival, CellTiter-Glo luminescent readout, NPC compound collection, primary HTS (AID 1117346;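 active = compounds that lower survival of DLD-1 colon cancer cells in the luminescence readout, no cutoff given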); conditions: DLD-1 viability, CellTiter-Glo luminescence; at 20 µM (top of the series)
[10] = growth inhibition of DIPG glioma cells, dose response, cell-based, JHH-DIPG-1, MIPE4.0, CellTiter-Glo, qHTS (AID 1347062; cut-off not given, nearly all actives have AC50 up to about 27 µM;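 for AC50: cells exposed to compound for two days before readout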); conditions: JHH-DIPG-1 viability, CellTiter-Glo ATP luminescence
[11] = viability loss in pontine glioma line – cell-based, SU-DIPG-XXV, MIPE5.0, CellTiter-Glo, qHTS, dose response (AID 1347065); conditions: CellTiter-Glo ATP luminescence;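 note: cells exposed to compound for 48 hours before ATP readout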
[12] = JHH-DIPG-1 glioma cell viability, MIPE5.0 library, CellTiter-Glo luminescence, qHTS (AID 1347067); conditions: JHH-DIPG-1 glioma viability, CellTiter-Glo ATP luminescence;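 note: cells exposed to compound for 48 hours before readout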
[13] = SU-DIPG-XXV glioma cell viability, MIPE5.0 library, qHTS (AID 1347068; cut-off not given, nearly all actives have IC50 up to about 30 µM;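 for IC50: cells exposed to compound for 48 hours before viability readout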)
[14] = sensitizers of A549 cells to miR-34 induction, primary screen, imaging, A549 dox-inducible miR-34, nuclei and caspase counts (AID 1347080;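 active = compounds whose cell count with miR-34 switched on is under 0.7 times the count with it off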); conditions: A549 miR-34 inducible, Hoechst nuclei count, 48 h
[15] = survival rescue of mitochondrial mutant cells in low glucose, primary screen, MELAS cybrids, Rieske KO mouse fibroblasts, CellTiter-Glo (AID 1508586;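 active = mean z-score across replicates of 1.96 or higher in either the MELAS or the Rieske mutant cell line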;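 note: z relative to plate mean and SD of compound and empty wells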)
[16] = viability rescue of complex I mutant cybrids, primary screen, cell-based, galactose medium, ATP luminescence (AID 1645843;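 active = z-score of at least 1.8 in each of two replicates, scored against plate mean and spread of sample wells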;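 note: positive z means more ATP and so rescue of galactose-driven cybrid death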); conditions: complex I mutant cybrid cells, 72 h, stronger effect = higher value
[17] = growth inhibition of DIPG glioma cells, dose response, cell-based, SU-DIPG-IV, MIPE4.0, CellTiter-Glo, qHTS (AID 1347063; cut-off not given, nearly all actives have AC50 up to about 30 µM;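 note: compound exposure lasted 48 hours before the viability readout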); conditions: SU-DIPG-IV viability, CellTiter-Glo ATP luminescence
[18] = SU-DIPG-VI glioma cell viability, MIPE4.0 library, CellTiter-Glo luminescence, qHTS (AID 1347066; cut-off not given, nearly all actives have AC50 up to about 30 µM;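 note: cells exposed to compound for 48 hours before readout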); conditions: CellTiter-Glo ATP luminescence
[19] = phospholipid biosynthesis inhibitors in animal cells, primary screen, cell-based, LOPAC library, screen 4 (AID 1347384; call rule not given here); conditions: phospholipid biosynthesis inhibition screen, at 10 µM
[20] = stronger effect = lower value, cell number ratio, induced over uninduced
[21] = measured here: relative caspase fold change +Dox/-Dox
[22] = measured here: total cells with miR-34 induction, stronger effect = lower value
[23] = measured here: total cells without miR-34 induction
[24] = MELAS cybrid survival, CellTiter-Glo 48 h, stronger effect = higher value
[25] = Rieske KO mouse fibroblast survival, CellTiter-Glo 72 h

CCC1=C[C@@H]2CN(C1)Cc1c([nH]c3ccccc13)[C@@](C(=O)OC)(c1cc3c(cc1OC)N(C)[C@H]1[C@@](O)(C(=O)OC)[C@H](OC(C)=O)[C@]4(CC)C=CCN5CC[C@]31[C@@H]54)C2
1.02: fold change [14, 21]
72.7%: nuclear beta-catenin stimulation ([2]; stimulation, at 2 µM)
active: nuclear beta-catenin stimulation ([2]; at 10 µM) 60.8% | viability decrease [4] 103% | tube area decrease [5] 106% | inhibition of viability [7] 94.3% | viability decrease (inhibition) [8] 91.4% | viability decrease (inhibition) [9] 76.7% | AC50 [10] 0.0132 µM | AC50 [11] 0.204 µM | AC50 [12] 0.144 µM | IC50 [13] 1.15 µM
inactive: parasite load remaining [1] 30.5% | insulin secretion stimulation [3] 2.25% | GLP1 secretion stimulation [6] 2.5% | fold change [14, 20] 0.917 | z-score [15, 24] -2.16 | z-score [16] -2.04
1860: cell count [14, 22]
85%: viability [1]
1.89: z-score [15, 25]
2030: cell count [14, 23]

C=CC(=O)Nc1cc2c(Nc3ccc(F)c(Cl)c3)ncnc2cc1OCCCN1CCOCC1
inactive: insulin secretion stimulation [3] 1.6% | GLP1 secretion stimulation [6] 2.8%
9.2%: nuclear beta-catenin stimulation ([2]; stimulation, at 2 µM)
active: nuclear beta-catenin stimulation ([2]; at 10 µM) 45.9% | viability decrease [4] 108% | tube area decrease [5] 43.3% | inhibition of viability [7] 112% | viability decrease (inhibition) [8] 130% | viability decrease (inhibition) [9] 101% | AC50 [10] 18.7 µM | AC50 [17] 5.9 µM | AC50 [11] 6.61 µM | AC50 [18] 14.8 µM | AC50 [12] 9.34 µM | IC50 [13] 5.25 µM

NCCCC(N)(C(=O)O)C(F)F (stereo not given)
7470: cell count [14, 23]
inactive: nuclear beta-catenin stimulation ([2]; at 10 µM) -0.1% | insulin secretion stimulation [3] -2.2% | viability decrease [4] 6.2% | tube area decrease [5] -6.3% | GLP1 secretion stimulation [6] 2.8% | inhibition of viability [7] 12.2% | viability decrease (inhibition) [9] 36% | outcome [10] | outcome [17] | outcome [11] | outcome [12] | outcome [13] | fold change [14, 20] 1.13 | outcome [19] | z-score [16] 0.11
-0.3%: nuclear beta-catenin stimulation ([2]; stimulation, at 2 µM)
active: viability decrease (inhibition) [8] 65.3%
0.834: fold change [14, 21]
8420: cell count [14, 22]

COc1ccc2cccc(CCNC(C)=O)c2c1
9510 and 5930 and 7430: cell count [14, 23]
-1%: nuclear beta-catenin stimulation ([2]; stimulation, at 2 µM)
8590 and 5820 and 7020: cell count [14, 22]
inactive: nuclear beta-catenin stimulation ([2]; at 10 µM) 1.6% | insulin secretion stimulation [3] -1.5% | viability decrease [4] 2.7% | tube area decrease [5] 1% | GLP1 secretion stimulation [6] -0.3% | inhibition of viability [7] 3.7% | viability decrease (inhibition) [8] -8.5% | viability decrease (inhibition) [9] 3.3% | outcome [10] | outcome [17] | outcome [11] | outcome [18] | outcome [12] | outcome [13] | fold change [14, 20] 0.904 and 0.982 and 0.944 | outcome [19] | z-score [15, 24] 0.556 and -0.393 | z-score [16] 0.205
0.28 and -0.0702: z-score [15, 25]
0.381 and 0.908 and 0.855: fold change [14, 21]
